# Assay results taken from PMC9911399, “Two distinct binding modes provide the RNA-binding protein RbFox with extraordinary sequence specificity”.
# Where a chain is given by its changes, count along the chain named. Over roughly 16,000 sequences, “ka relative to ugcaugu” has its median near 0.0091; the highest 2% begin near 0.032. The full list was thinned out, with the highest values kept by preference.
# T1: RBFOX1 RRM (Homo sapiens, UniProt Q9NWB1 109-208)
# T1 sequence: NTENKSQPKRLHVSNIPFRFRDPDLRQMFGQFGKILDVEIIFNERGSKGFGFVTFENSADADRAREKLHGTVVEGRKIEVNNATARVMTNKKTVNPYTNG
# B1: GGCAGGC (DNA:RNA)
# RNA: GGGAGACCGGAAUUCAGAUUGUCCGGCAGGCUUAAAUCCCGUCGUAGCCACCA
# DNA 1: CAATCTGAATTCCGGTCTCCC
# DNA 2: TGGTGGCTACGACGGGATT
# B2: AAGCGUG (DNA:RNA)
# RNA: B1 RNA with G25A, G26A, C27G, A28C, G30U, C31G
# DNA 1: CAATCTGAATTCCGGTCTCCC
# DNA 2: TGGTGGCTACGACGGGATT
# B3: UUGAUCA (DNA:RNA)
# RNA: B1 RNA with G25U, G26U, C27G, G29U, G30C, C31A
# DNA 1: CAATCTGAATTCCGGTCTCCC
# DNA 2: TGGTGGCTACGACGGGATT
# B4: GGGCUGG (DNA:RNA)
# RNA: B1 RNA with C27G, A28C, G29U, C31G
# DNA 1: CAATCTGAATTCCGGTCTCCC
# DNA 2: TGGTGGCTACGACGGGATT
# B5: AACCGCC (DNA:RNA)
# RNA: B1 RNA with G25A, G26A, A28C, G30C
# DNA 1: CAATCTGAATTCCGGTCTCCC
# DNA 2: TGGTGGCTACGACGGGATT
# B6: UCGCAUC (DNA:RNA)
# RNA: B1 RNA with G25U, G26C, C27G, A28C, G29A, G30U
# DNA 1: CAATCTGAATTCCGGTCTCCC
# DNA 2: TGGTGGCTACGACGGGATT
# B7: UCGCAUA (DNA:RNA)
# RNA: GGGAGACCGGAAUUCAGAUUGUCCUCGCAUAUUAAAUCCCGUCGUAGCCACCA
# DNA 1: CAATCTGAATTCCGGTCTCCC
# DNA 2: TGGTGGCTACGACGGGATT
# B8: UCGCAUG (DNA:RNA)
# RNA: B7 RNA with A31G
# DNA 1: CAATCTGAATTCCGGTCTCCC
# DNA 2: TGGTGGCTACGACGGGATT
# B9: GUAAGUA (DNA:RNA)
# RNA: B1 RNA with G26U, C27A, G30U, C31A
# DNA 1: CAATCTGAATTCCGGTCTCCC
# DNA 2: TGGTGGCTACGACGGGATT
# B10: UCACAAA (DNA:RNA)
# RNA: B7 RNA with G27A, U30A
# DNA 1: CAATCTGAATTCCGGTCTCCC
# DNA 2: TGGTGGCTACGACGGGATT
# B11: GAGCAAA (DNA:RNA)
# RNA: B7 RNA with U25G, C26A, U30A
# DNA 1: CAATCTGAATTCCGGTCTCCC
# DNA 2: TGGTGGCTACGACGGGATT
# B12: CUUUGUC (DNA:RNA)
# RNA: B1 RNA with G25C, G26U, C27U, A28U, G30U
# DNA 1: CAATCTGAATTCCGGTCTCCC
# DNA 2: TGGTGGCTACGACGGGATT
# B13: AUCCCAA (DNA:RNA)
# RNA: B7 RNA with U25A, C26U, G27C, A29C, U30A
# DNA 1: CAATCTGAATTCCGGTCTCCC
# DNA 2: TGGTGGCTACGACGGGATT
# B14: CGGAUCG (DNA:RNA)
# RNA: B1 RNA with G25C, C27G, G29U, G30C, C31G
# DNA 1: CAATCTGAATTCCGGTCTCCC
# DNA 2: TGGTGGCTACGACGGGATT
# B15: CGGAUCA (DNA:RNA)
# RNA: B1 RNA with G25C, C27G, G29U, G30C, C31A
# DNA 1: CAATCTGAATTCCGGTCTCCC
# DNA 2: TGGTGGCTACGACGGGATT
# B16: GGGAUCG (DNA:RNA)
# RNA: B1 RNA with C27G, G29U, G30C, C31G
# DNA 1: CAATCTGAATTCCGGTCTCCC
# DNA 2: TGGTGGCTACGACGGGATT
# B17: GGGAUCA (DNA:RNA)
# RNA: B1 RNA with C27G, G29U, G30C, C31A
# DNA 1: CAATCTGAATTCCGGTCTCCC
# DNA 2: TGGTGGCTACGACGGGATT
# B18: GGAUCCG (DNA:RNA)
# RNA: B1 RNA with C27A, A28U, G29C, G30C, C31G
# DNA 1: CAATCTGAATTCCGGTCTCCC
# DNA 2: TGGTGGCTACGACGGGATT
# B19: GGGAUCC (DNA:RNA)
# RNA: B1 RNA with C27G, G29U, G30C
# DNA 1: CAATCTGAATTCCGGTCTCCC
# DNA 2: TGGTGGCTACGACGGGATT
# B20: GGAUCGU (DNA:RNA)
# RNA: B1 RNA with C27A, A28U, G29C, C31U
# DNA 1: CAATCTGAATTCCGGTCTCCC
# DNA 2: TGGTGGCTACGACGGGATT
# B21: GGAAUCG (DNA:RNA)
# RNA: B1 RNA with C27A, G29U, G30C, C31G
# DNA 1: CAATCTGAATTCCGGTCTCCC
# DNA 2: TGGTGGCTACGACGGGATT
# B22: GGAUUCA (DNA:RNA)
# RNA: B1 RNA with C27A, A28U, G29U, G30C, C31A
# DNA 1: CAATCTGAATTCCGGTCTCCC
# DNA 2: TGGTGGCTACGACGGGATT
# B23: UAUUAAG (DNA:RNA)
# RNA: B7 RNA with C26A, G27U, C28U, U30A, A31G
# DNA 1: CAATCTGAATTCCGGTCTCCC
# DNA 2: TGGTGGCTACGACGGGATT
# B24: UCGCAGA (DNA:RNA)
# RNA: B7 RNA with U30G
# DNA 1: CAATCTGAATTCCGGTCTCCC
# DNA 2: TGGTGGCTACGACGGGATT
# B25: AUACCGG (DNA:RNA)
# RNA: B1 RNA with G25A, G26U, C27A, A28C, G29C, C31G
# DNA 1: CAATCTGAATTCCGGTCTCCC
# DNA 2: TGGTGGCTACGACGGGATT
# B26: ACGUGUU (DNA:RNA)
# RNA: B7 RNA with U25A, C28U, A29G, A31U
# DNA 1: CAATCTGAATTCCGGTCTCCC
# DNA 2: TGGTGGCTACGACGGGATT
# B27: GCAGUUG (DNA:RNA)
# RNA: B7 RNA with U25G, G27A, C28G, A29U, A31G
# DNA 1: CAATCTGAATTCCGGTCTCCC
# DNA 2: TGGTGGCTACGACGGGATT
# B28: UCGUCGU (DNA:RNA)
# RNA: B7 RNA with C28U, A29C, U30G, A31U
# DNA 1: CAATCTGAATTCCGGTCTCCC
# DNA 2: TGGTGGCTACGACGGGATT
# B29: UGCUCGU (DNA:RNA)
# RNA: B1 RNA with G25U, A28U, G29C, C31U
# DNA 1: CAATCTGAATTCCGGTCTCCC
# DNA 2: TGGTGGCTACGACGGGATT
# B30: UGCCCGU (DNA:RNA)
# RNA: B1 RNA with G25U, A28C, G29C, C31U
# DNA 1: CAATCTGAATTCCGGTCTCCC
# DNA 2: TGGTGGCTACGACGGGATT
# B31: CUGCCCG (DNA:RNA)
# RNA: B7 RNA with U25C, C26U, A29C, U30C, A31G
# DNA 1: CAATCTGAATTCCGGTCTCCC
# DNA 2: TGGTGGCTACGACGGGATT
# B32: CUGCUCG (DNA:RNA)
# RNA: B7 RNA with U25C, C26U, A29U, U30C, A31G
# DNA 1: CAATCTGAATTCCGGTCTCCC
# DNA 2: TGGTGGCTACGACGGGATT
# B33: CUGUCCG (DNA:RNA)
# RNA: B7 RNA with U25C, C26U, C28U, A29C, U30C, A31G
# DNA 1: CAATCTGAATTCCGGTCTCCC
# DNA 2: TGGTGGCTACGACGGGATT
# Target: T1, RBFOX1 RRM
# Assay: EMSA; HiTS-Eq, 1 nM pool, 10 min; buffer printed only for the single-RNA assays: 10 mM Tris pH 7.5, 150 mM NaCl, 3.4 mM EDTA, 0.001% NP-40, 30 C
# Conditions: tags: His6 N-terminal (pET28a); label: 5' 32P
# Outline: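 Purified RbFox RRM, wild type or mutant, was incubated for 10 min in 50 µL with 1 nM of a 5′-radiolabelled RNA pool carrying 7 randomized nucleotides, whose flanks were annealed to DNA oligonucleotides, over a series of increasing protein concentrations. Unbound RNA was resolved on 8% native PAGE, cut out, reverse-transcribed, barcoded by PCR and sequenced on an Illumina HiSeq 2500. Relative association constants were derived from changes in read counts for each RNA species versus the control reaction and normalised to the cognate motif.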
row,Binder,binding signal
1,B1,0.0103 KA relative to UGCAUGU
2,B2,0.0169 KA relative to UGCAUGU
3,B3,0.0152 KA relative to UGCAUGU
4,B4,0.0301 KA relative to UGCAUGU
5,B5,0.00718 KA relative to UGCAUGU
6,B6,0.0121 KA relative to UGCAUGU
7,B7,0.00838 KA relative to UGCAUGU
8,B8,0.809 KA relative to UGCAUGU
9,B9,0.00628 KA relative to UGCAUGU
10,B10,0.00202 KA relative to UGCAUGU
11,B11,0.00616 KA relative to UGCAUGU
12,B12,0.0202 KA relative to UGCAUGU
13,B13,0.00187 KA relative to UGCAUGU
14,B14,0.0358 KA relative to UGCAUGU
15,B15,0.0199 KA relative to UGCAUGU
16,B16,0.0449 KA relative to UGCAUGU
17,B17,0.0351 KA relative to UGCAUGU

row,Binder,binding signal
1,B18,0.00934 KA relative to UGCAUGU
2,B19,0.0157 KA relative to UGCAUGU
3,B20,0.0112 KA relative to UGCAUGU
4,B21,0.0216 KA relative to UGCAUGU
5,B22,0.0122 KA relative to UGCAUGU
6,B23,0.0136 KA relative to UGCAUGU
7,B24,0.013 KA relative to UGCAUGU
8,B25,0.00158 KA relative to UGCAUGU
9,B26,0.0131 KA relative to UGCAUGU
10,B27,0.0127 KA relative to UGCAUGU
11,B28,0.0184 KA relative to UGCAUGU
12,B29,0.0359 KA relative to UGCAUGU
13,B30,0.0214 KA relative to UGCAUGU
14,B31,0.0183 KA relative to UGCAUGU
15,B32,0.0406 KA relative to UGCAUGU
16,B33,0.0164 KA relative to UGCAUGU
